According to paper PMC5700166:

The sequences below were run against T1, GST-Nv-NF-kB (Ser allele) (Nematostella vectensis, UniProt A7UNT2 2-411) (assay: protein-binding microarray (PBM); PBM: ~300 nM protein, 6 mM HEPES pH 7.8, 80 mM KCl, 0.5 mM EDTA, 0.5 mM EGTA, 6% glycerol, 35 ng/ul poly-dIdC, 1% milk, 1 h, room temperature; Ap Aiptasia and Nv Nematostella (sea anemones) / Co Capsaspora / Aq Amphimedon (sponge) / Dm Drosophila / Hu human; RHD is the Rel homology domain; high values mean tight binding). Details: dsDNA, one strand shown.
T1 sequence: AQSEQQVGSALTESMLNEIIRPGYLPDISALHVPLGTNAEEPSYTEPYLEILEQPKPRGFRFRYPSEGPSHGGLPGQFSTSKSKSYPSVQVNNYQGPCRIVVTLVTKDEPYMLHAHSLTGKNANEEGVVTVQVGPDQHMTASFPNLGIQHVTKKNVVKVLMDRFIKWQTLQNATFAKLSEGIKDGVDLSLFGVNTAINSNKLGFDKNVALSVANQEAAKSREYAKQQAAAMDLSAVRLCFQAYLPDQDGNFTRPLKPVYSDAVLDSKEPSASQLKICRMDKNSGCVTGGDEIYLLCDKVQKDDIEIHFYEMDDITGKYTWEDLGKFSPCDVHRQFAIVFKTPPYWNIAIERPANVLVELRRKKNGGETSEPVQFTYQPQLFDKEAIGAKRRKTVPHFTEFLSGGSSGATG

| Sequence | binding signal |
| --- | --- |
| CCGATTAACATCAGGGGTAGGTTTGATGTTAATCGGGTCTTGATTCGCTTGACGCTGCTG | 1.33 z-score |
| CCGATTAACATCAGGGAATTAAATGATGTTAATCGGGTCTTGATTCGCTTGACGCTGCTG | 3.98 z-score |
| CCGATTAACATCAGAACATTCCCTGATGTTAATCGGGTCTTGATTCGCTTGACGCTGCTG | 3.49 z-score |
| CCGATTAACATCAGGGGAAGGGATGATGTTAATCGGGTCTTGATTCGCTTGACGCTGCTG | 5.77 z-score |
| CCGATTAACATCAAAAATTGCCCTGATGTTAATCGGGTCTTGATTCGCTTGACGCTGCTG | 2.01 z-score |
| CCGATTAACATCACGGAACTCCCTGATGTTAATCGGGTCTTGATTCGCTTGACGCTGCTG | 3.15 z-score |
| CCGATTAACATCACGTTATTCCCTGATGTTAATCGGGTCTTGATTCGCTTGACGCTGCTG | 3.53 z-score |
| CCGATTAACATCAATTTTTCCCATGATGTTAATCGGGTCTTGATTCGCTTGACGCTGCTG | 5.77 z-score |
| CCGATTAACATCAGGAAGACCCCTGATGTTAATCGGGTCTTGATTCGCTTGACGCTGCTG | 1.11 z-score |
| CCGATTAACATCAGGGAATTATATGATGTTAATCGGGTCTTGATTCGCTTGACGCTGCTG | 5.77 z-score |
| CCGATTAACATCAGGGGAAGGAATGATGTTAATCGGGTCTTGATTCGCTTGACGCTGCTG | 6.09 z-score |
| CCGATTAACATCATTTCCCTTGATGATGTTAATCGGGTCTTGATTCGCTTGACGCTGCTG | 3.44 z-score |
| CCGATTAACATCAGAATGCCCCCTGATGTTAATCGGGTCTTGATTCGCTTGACGCTGCTG | 3.07 z-score |
| CCGATTAACATCACCGATTTCCCTGATGTTAATCGGGTCTTGATTCGCTTGACGCTGCTG | 5.28 z-score |
| CCGATTAACATCAGACATTCCCATGATGTTAATCGGGTCTTGATTCGCTTGACGCTGCTG | 2.32 z-score |
| CCGATTAACATCACCAATTTCCCTGATGTTAATCGGGTCTTGATTCGCTTGACGCTGCTG | 6.05 z-score |
| CCGATTAACATCATAATTCCCAATGATGTTAATCGGGTCTTGATTCGCTTGACGCTGCTG | 3.07 z-score |
| CCGATTAACATCAGGGGGATAGATGATGTTAATCGGGTCTTGATTCGCTTGACGCTGCTG | 4.13 z-score |
| CCGATTAACATCAGGGAGTTACCTGATGTTAATCGGGTCTTGATTCGCTTGACGCTGCTG | 3.21 z-score |
| CCGATTAACATCACATCTTTCCCTGATGTTAATCGGGTCTTGATTCGCTTGACGCTGCTG | 4.65 z-score |

| Sequence | binding signal |
| --- | --- |
| CCGATTAACATCAGGTATTCCCATGATGTTAATCGGGTCTTGATTCGCTTGACGCTGCTG | 2.85 z-score |
| CCGATTAACATCAAGTACTTCCCTGATGTTAATCGGGTCTTGATTCGCTTGACGCTGCTG | 1.34 z-score |
| CCGATTAACATCAGGGGAGTATATGATGTTAATCGGGTCTTGATTCGCTTGACGCTGCTG | 4.21 z-score |
| CCGATTAACATCAACTAATTCCCTGATGTTAATCGGGTCTTGATTCGCTTGACGCTGCTG | 4.35 z-score |
| CCGATTAACATCAAAAAAAATCCTGATGTTAATCGGGTCTTGATTCGCTTGACGCTGCTG | 1.23 z-score |
| CCGATTAACATCAACTCGGGAAATGATGTTAATCGGGTCTTGATTCGCTTGACGCTGCTG | 2.66 z-score |
| CCGATTAACATCAGGAAATTTGATGATGTTAATCGGGTCTTGATTCGCTTGACGCTGCTG | 1.01 z-score |
| CCGATTAACATCAATTCCCATGATGATGTTAATCGGGTCTTGATTCGCTTGACGCTGCTG | 1.33 z-score |
| CCGATTAACATCAAGGGAAACCCTGATGTTAATCGGGTCTTGATTCGCTTGACGCTGCTG | 4.43 z-score |
| CCGATTAACATCAAGAGTTTCCCTGATGTTAATCGGGTCTTGATTCGCTTGACGCTGCTG | 4.9 z-score |
| CCGATTAACATCAAAAAACCCACTGATGTTAATCGGGTCTTGATTCGCTTGACGCTGCTG | 2.84 z-score |
| CCGATTAACATCAACAAAGTCCCTGATGTTAATCGGGTCTTGATTCGCTTGACGCTGCTG | 6.52 z-score |
| CCGATTAACATCAGGGATCACCCTGATGTTAATCGGGTCTTGATTCGCTTGACGCTGCTG | 1.43 z-score |
| CCGATTAACATCAGAACTTCCCATGATGTTAATCGGGTCTTGATTCGCTTGACGCTGCTG | 2.2 z-score |
| CCGATTAACATCATGTTGGGAAATGATGTTAATCGGGTCTTGATTCGCTTGACGCTGCTG | 2.11 z-score |
| CCGATTAACATCACGGAATACCCTGATGTTAATCGGGTCTTGATTCGCTTGACGCTGCTG | 3.97 z-score |
| CCGATTAACATCAGGGTTTTTTATGATGTTAATCGGGTCTTGATTCGCTTGACGCTGCTG | 4.61 z-score |
| CCGATTAACATCACATATACCCCTGATGTTAATCGGGTCTTGATTCGCTTGACGCTGCTG | 1.38 z-score |
| CCGATTAACATCAAAAAAGACCCTGATGTTAATCGGGTCTTGATTCGCTTGACGCTGCTG | 3.81 z-score |
| CCGATTAACATCACGGGTTTTTCTGATGTTAATCGGGTCTTGATTCGCTTGACGCTGCTG | 3.59 z-score |
